KLK7 zymogen act – proKLK7 (human) activation, primary screen; activation, % at 7 µM; purified proKLK7, EDANS-DABCYL substrate fluorescence; 100% is mature enzyme control, 0% vehicle; 370,000 compounds, 0.9% hits;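 active means activation above the mean of all tested compounds plus 3 SD, computed per campaign excluding outliers beyond control limits, cut at about 13% in these data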
ADAM17 inh – ADAM17 inhibition, QFRET primary screen; recombinant ADAM17, EDANS/DABCYL FRET peptide cleavage; inhibition, % at 6.95 µM; 370,000 compounds, 0.83% hits;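 active means inhibition above the mean of compounds lying between control limits plus 3 SD, set per campaign, cut at about 8.5% in these data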;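 further: 0% = DMSO-only wells as the low control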
sPLA2-III inh – Inhibits HGIII-sPLA2 liposome hydrolysis, primary screen | AID 743126 | QFRET BODIPY PC-A2 liposome hydrolysis, fluorescence | Q9NZ20 | 370,000 compounds, 0.56% hits | inhibition, % at 12.2 µM;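 active means inhibition above mean plus 3 SD of compounds lying within the high and low control bounds, cut at about 19% in these data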;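 further: 0% = median of test compound wells and 100% = no enzyme DMSO wells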
Target sequence (Q9NZ20 whole entry, looked up): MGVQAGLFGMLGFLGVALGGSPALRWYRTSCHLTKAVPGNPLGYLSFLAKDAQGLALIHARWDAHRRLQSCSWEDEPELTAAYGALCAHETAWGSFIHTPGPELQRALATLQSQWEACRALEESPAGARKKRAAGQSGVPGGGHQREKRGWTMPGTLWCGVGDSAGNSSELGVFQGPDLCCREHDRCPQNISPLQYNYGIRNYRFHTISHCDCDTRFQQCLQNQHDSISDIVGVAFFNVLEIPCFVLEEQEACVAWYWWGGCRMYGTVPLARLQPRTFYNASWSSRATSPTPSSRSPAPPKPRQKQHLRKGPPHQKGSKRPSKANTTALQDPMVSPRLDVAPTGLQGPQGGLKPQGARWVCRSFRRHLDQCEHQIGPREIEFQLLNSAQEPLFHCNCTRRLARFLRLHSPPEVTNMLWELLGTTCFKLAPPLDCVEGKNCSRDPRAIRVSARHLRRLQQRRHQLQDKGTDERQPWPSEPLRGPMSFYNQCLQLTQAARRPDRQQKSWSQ
NRP1-CendR mod – modulators of CendR peptide binding to human neuropilin-1. O14786. FAM-RPARPAR peptide binding to NRP-1, fluorescence polarization. inhibition, % at 25 µM. 360,000 compounds, 0.85% hits;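 active means inhibition or corrected inhibition above about 18%, plus a signal ratio from 0.5 to 1.5, limit read from the data, passing the limit was not always enough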
ADAM10 inh – inhibits human ADAM10; O14672; 370,000 compounds, 0.62% hits; inhibition, % at 7 µM; AID 720582; recombinant ADAM10, EDANS/DABCYL FRET peptide cleavage, 3 h;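 active means inhibition above a per-campaign cutoff equal to the mean of compounds falling between control-based bounds plus 3 SD, cut at about 20% in these data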;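 further: 0% = DMSO wells while the 100% control is not disclosed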
Active calls of the source: *; i = inactive; . = no result shown. This is a sample that favours compounds with a hit; in the whole collection about 3.4% have one here.

SMILES | KLK7 zymogen act | ADAM17 inh | sPLA2-III inh | NRP1-CendR mod | ADAM10 inh
COC(=O)C1CN(Cc2ccc(Cl)cc2)CCS(=O)(=O)N1Cc1cn(Cc2ccc(F)cc2)nn1 (stereo unspecified) | 0.1 | -0.8 | -15.2 | . | 3.9
CC(C)(C)OC(=O)NCCCCCNC(=O)c1nc[nH]c1C(=O)NCc1ccc(CNC(=O)OC(C)(C)C)cc1 | 0.3 | 12.4* | -26.6 | -0.6 | 22.6*
C=CCN(C(=O)c1csnn1)C(C(=O)NCc1ccccc1)c1c(F)cccc1Cl (stereo unspecified) | 0.0 | -0.9 | -2.2 | 26.8* | -9.0
CCN(CC)c1ccc2cc(C(C)=O)c(=O)oc2c1 | 0.1 | -9.5 | -8.3 | -39.8 | -51.1
COc1cc(O)c(C(CC(=O)N2CCOCC2)c2ccc3c(c2)OCO3)c(OC)c1 (stereo unspecified) | 0.9 | -2.4 | 5.1 | 27.6* | 7.0
CCCCn1c(NS(=O)(=O)c2ccccc2)c(S(=O)(=O)c2ccc(C)cc2)c2nc3ccccc3nc21 | 3.6 | -32.0 | 26.5* | 13.7 | -102.1
CC(C(=O)OCC(=O)Nc1ccc2c(c1)OCO2)N1C(=O)c2ccccc2C1=O (stereo unspecified) | 0.1 | -8.3 | -2.4 | 21.7* | 0.4
O=C(CSc1nnc(COc2ccccc2)n1-c1ccc(Cl)cc1)Nc1ccc(OCc2ccccc2)cc1 | 0.0 | 0.9 | -3.5 | . | -2.7
C[C@H](CO)N1C[C@H](C)[C@@H](CN(C)C(=O)Nc2ccc(C(F)(F)F)cc2)Oc2ccc(NC(=O)Nc3ccc(C(F)(F)F)cc3)cc2C1=O | 0.3 | 12.8* | -30.9 | -4.5 | 25.8*
CN(c1ccc(C(=O)NCCSCc2ccccc2)cc1)S(=O)(=O)c1ccccc1 | 0.5 | 2.6 | -22.9 | 9.9 | 13.3
COC(=O)[C@]12C[C@H](CC(=O)N3CCN(C(=O)c4ccco4)CC3)C(=O)N(CCC3=CCCCC3)C1=C[C@H](C1CCCC1)O[C@@H]2C | 0.2 | 0.5 | -9.6 | . | 6.3
CNC(=S)NNC(=O)c1ccccc1F | 0.7 | -1.9 | 3.0 | 4.4 | -2.5
CC(C)(C)OC(=O)NCc1cc(F)ccc1/C=C/S(=O)(=O)NC1CCCC1 | -0.4 | 4.3 | 8.4 | . | 4.9
CCOc1cc(CCNC(=O)c2cc3ccsc3n2C)ccc1OC | -0.2 | 4.0 | 0.9 | . | 5.1
CC1CCCC(C)N1C(=O)COC(=O)c1ccc(F)c(S(=O)(=O)N2CCOCC2)c1 (stereo unspecified) | 0.1 | -2.7 | 6.0 | 22.6* | -8.9
COc1ccc(NC(=O)CCC(=O)Nc2cc(OC)c(NC(=O)c3cccs3)cc2OC)cc1 | 0.5 | -1.7 | -4.8 | 1.8 | 4.1
CN(c1ccc(C(=O)Nc2ccc3c(c2)OCO3)cc1)S(C)(=O)=O | 0.2 | -0.7 | 7.8 | -4.8 | -7.3
CCOc1ccccc1NC(=O)c1cccc(S(=O)(=O)N(Cc2ccccc2)c2ccccc2OC)c1 | -5.0 | 4.3 | 0.3 | 30.2* | 9.7
C[C@H](CO)N1C[C@H](C)[C@@H](CN(C)S(=O)(=O)c2ccccc2)Oc2ccc(NC(=O)Cc3ccccc3)cc2C1=O | 0.3 | 4.0 | -9.2 | 23.7* | -4.5
CCc1ccc(OCC2c3cc(OC)c(OC)cc3CCN2C(=S)NC)cc1 (stereo unspecified) | -0.7 | 0.1 | -6.1 | -6.6 | 9.9
O=C(NCc1ccccc1)C(c1cccnc1)N(C(=O)c1ccccn1)c1ccccc1F (stereo unspecified) | 0.0 | -2.6 | 1.6 | 26.2* | 2.8
N=c1c(C(=O)NCCN2CCOCC2)cc2c(=O)n3ccccc3nc2n1Cc1ccc(F)cc1 | 6.5 | -150.0 | 3.7 | 6.2 | i
Cc1ccc(CN2CCCCC(NC(=O)c3ccc(C)cc3)C2=O)cc1 (stereo unspecified) | 0.5 | -6.4 | 8.8 | . | -7.3
CSc1cccc(CN2CCN(Cc3ccccc3)C(CCO)C2)c1 (stereo unspecified) | 0.3 | -1.6 | 0.9 | 24.3* | -5.2
C=CCN(CC#Cc1ccc(C(F)(F)F)cc1)CC=C | -0.3 | 1.8 | 0.9 | . | 0.7
SMILES | KLK7 zymogen act | ADAM17 inh | sPLA2-III inh | NRP1-CendR mod | ADAM10 inh
COc1ccc(NC(=O)Nc2cccc3c2O[C@H](CN(C)C(=O)Nc2ccc(C(F)(F)F)cc2)[C@@H](C)CN([C@H](C)CO)C3=O)cc1 | . | . | . | -5.1 | .
COC(=O)[C@H](C(C)C)N1Cc2nnn(Cc3ccc(C)cc3)c2-c2cc(F)ccc2S1(=O)=O | -0.6 | 2.7 | -9.1 | . | 8.0
O=C1CCN(CCc2ccccc2)CCN1CCSc1ccc(Br)cc1 | 0.7 | 4.6 | -11.7 | 23.3* | 10.5
COC(=O)[C@]12C[C@H](CC(=O)NCCc3ccccc3OC)C(=O)N(Cc3cccc4ccccc34)C1=C[C@H](COCc1ccccc1)O[C@@H]2C | 0.4 | 6.2 | -8.4 | . | 11.7
C/C(C=Nn1c(-c2ccc(F)cc2)n[nH]c1=S)=C/c1ccco1 | 0.3 | -0.7 | 10.0 | . | 0.1
COC(=O)[C@]12C[C@H](CC(=O)NCC34CC5CC(CC(C5)C3)C4)C(=O)N(Cc3ccco3)C1=C[C@H](COCc1ccccc1)O[C@@H]2C | 0.3 | 4.3 | -14.9 | . | 11.0
Cc1nn(-c2ccccc2)c(N)c1C(c1ccc(C(C)C)cc1)c1c(C)nn(-c2ccccc2)c1N | -0.2 | -1.5 | 3.3 | 1.8 | -5.5
O=C(Nc1nc2ccccc2[nH]1)c1ccc(Cl)c(S(=O)(=O)N2CCCC2)c1 | . | . | . | 33.6* | .
CCCCNC(=O)C1CCCN1C(=O)Nc1ccc2c(c1)OCO2 (stereo unspecified) | 0.4 | 0.2 | -0.2 | . | -2.3
N#Cc1ccc(OCC(O)CN2CCN(c3ncc(C(F)(F)F)cc3Cl)CC2)cc1 (stereo unspecified) | 0.6 | 4.0 | -5.5 | -1.4 | 12.4
Cc1nn(-c2ccccc2)c(C)c1C(=O)OCC(=O)N1c2ccccc2NC(=O)C1(C)C | 0.3 | -1.1 | -7.6 | 30.5* | 8.8
CCOC(=O)c1cc2c(=O)n3ccccc3nc2n(Cc2ccc(Cl)cc2)c1=N | -0.4 | -76.3 | 5.3 | -135.3 | -183.6
COc1ccc(S(=O)(=O)NC(C)C(=O)Nc2ccccc2F)cc1 (stereo unspecified) | 0.7 | 0.1 | 0.6 | 0.2 | -2.3
COc1ccc(C)cc1S(=O)(=O)Nc1cc2c3c(c1)C(C)C(=O)N3CCC2 (stereo unspecified) | -0.3 | -1.8 | -16.8 | 22.6* | -3.4
CC(C)(C)C(=O)NC(=S)NNC(=O)c1ccc(Cl)cc1Cl | -0.1 | 1.9 | 42.0* | -1.5 | 8.3
O=C(NCc1ccco1)C1CCN(S(=O)(=O)c2cccc([N+](=O)[O-])c2)CC1 | 0.6 | -3.9 | -2.5 | 27.8* | -9.1
Cc1ccc(S(=O)(=O)/N=C2\C=C(NS(=O)(=O)c3ccccc3)C(=O)c3ccccc32)cc1 | 0.7 | 0.6 | -8.4 | 64.7* | 2.4
Cc1ccnc(NC(c2ccccc2)c2ccc3cccnc3c2O)c1 (stereo unspecified) | -0.1 | -1.6 | 16.1 | 33.0* | 11.4
CCOC(=O)CN(C(=O)CSc1nnc(-c2ccc(OC)c(OC)c2)o1)c1ccccc1 | 0.4 | 1.2 | -2.3 | 31.0* | 1.2
COc1cc(OC)cc(C(=O)Nc2ccccc2S(=O)(=O)N2CCCC2OC(C)=O)c1 (stereo unspecified) | 0.4 | 3.5 | -4.0 | 18.5* | 9.6

Screening results deposited in PubChem by several laboratories.
